The sample as a whole holds a higher share of hits than the screen did.
KDM5B inhibitor = KDM5B demethylase inhibition; 220,000 tested, 2.6% active; Q9UGL1; AID 1347165; Potency, µM (highest dose often 57.7 µM), usual class: inhibitors; KDM5B demethylase, FDH-coupled NADH fluorescence (FDH is formaldehyde dehydrogenase); active = well fitted inhibition curve with a large enough effect; note: nearly all actives have a fitted effect of over 70% in size
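Coupled FDH/NAD⁺ fluorescence readout. KDM5BΔAP 200 nM final; compound titration, 10 min RT preincubation; substrate mix 12.5 µM H3K4me3, 25 µM 2-OG, 50 µM Fe(II), 100 µM ascorbate, 0.25 mM NAD⁺, 0.25 U/mL FDH; ΔRFU over 30 min.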
Hits are given with their value; 0 = inactive.

SMILES	KDM5B inhibitor
Cc1ccc(CNc2nc(-c3cccnc3)nc3ccccc23)cc1	0
COCCCNC(=O)CN(c1cc(C(F)(F)F)ccc1Cl)S(C)(=O)=O	0
Cc1ccccc1/C=C1\C(=O)Nc2ccc(F)cc21	0
COCCCC(=O)Nc1nc(-c2c(C)[nH]c3ccccc23)cs1	0
CC(C)c1ccc(-n2ccc3nc(N4CCCC4)ncc3c2=O)cc1	0
Cc1ccc(CNC(=O)C2Cn3cccc3C(=O)N2)o1 (centres undefined)	0
CCn1nc(C)c(-c2nc(C3CCOC3)no2)c1C (centres undefined)	0
CCOC(=O)c1cc(OC(=O)c2cc(OC)cc(OC)c2)n(-c2ccccc2)n1	0
Cn1c(=O)c2c(ncn2CC(=O)NC(C)(C)CC(C)(C)C)n(C)c1=O	0
COCCNC(=O)C1CCCN(C(=O)c2cc3ccccc3[nH]2)C1 (centres undefined)	0
Cc1cc(C(=O)N2CCn3nc(C(C)O)cc3C2)c2ccc(F)cc2n1 (centres undefined)	0
Cc1ccc(Cl)cc1N1CCN(CC(=O)NC2CC2)CC1	0
CN(C)c1ncc2c(n1)C(C)(C(=O)Nc1ccc(Cl)cc1)CCC2 (centres undefined)	35µM
CC(C)c1nncn1C1CCN(S(=O)(=O)c2ccc(F)c(Cl)c2)CC1	0
O=C(Cn1nc(-c2ccccc2F)ccc1=O)N1CCc2ccccc2C1	0
CS(=O)(=O)N1CCC(C2CCN(C(=O)c3ccc4c(c3)OCO4)C2)CC1 (centres undefined)	0
CCOC(=O)C1(Cc2cccc(Cl)c2)CCCN(C(=O)c2csc(C(C)=O)c2)C1 (centres undefined)	0
COc1ccc(-c2nc(C3CC(=O)N(c4ccc(OC)c(OC)c4)C3)no2)c(C)c1 (centres undefined)	0
COc1ccc(S(=O)(=O)N2C[C@@H]3C[C@H](C2)c2ccc(-c4cccc(C(F)(F)F)c4)c(=O)n2C3)cc1	32µM
Cc1ccc(NC(=O)CN(C)C(=O)C2CCN(C(=O)c3ccc(Cl)cc3)CC2)cc1	0
COc1ccccc1CNC(=O)C1(c2ccc(NC(C)=O)cc2)CCCCC1	0
CCc1nc(C)c(C(=O)N2CCOC(CCCC(C)C)C2)o1 (centres undefined)	0
COCCNC(=O)Cn1nc(C)c2c(C)n(-c3ccc(C)cc3)nc2c1=O	0
O=C(Nc1ccc(Cl)cc1Cl)c1cccn2nccc12	32µM
CCc1nc2nccc(-c3ccc(OC)c(OC)c3)n2n1	20µM
SMILES	KDM5B inhibitor
COc1ccc(NC(=O)Cn2ncc3c4ccccc4n(Cc4ccccc4)c3c2=O)cc1OC	0
O=C(Nc1ccc(Oc2ccccc2)cc1)O[C@@H]1CO[C@H]2[C@@H]1OC[C@@H]2NS(=O)(=O)c1ccc2ccccc2c1	22µM
COc1cc(CN2C[C@@H]3C(=O)N(Cc4ccc5c(c4)OCO5)C(=O)[C@@H]3C2)cc(OC)c1	0
Cc1cccc(NC(=O)c2c(C)cc(C)nc2SCC(=O)c2ccccc2)c1	0
COc1ccccc1CNC(=O)C1(CCO)CCN(c2ncccn2)C1 (centres undefined)	20µM
O=C(O)C1(Cc2ccccc2F)CCCN(c2ncccn2)C1 (centres undefined)	0
COc1cccc(-c2nc(CSc3ccc4c(c3)OCCCO4)cs2)c1OC	0
COc1cccc(CNC(=O)CCCn2nc(C)c3sc4ccccc4c3c2=O)c1	0
Cc1noc(C)c1-c1cnc(Nc2ccccc2)c2c1CCO2	35µM
CCOC(=O)c1ccc(OCC2CCCO2)cc1 (centres undefined)	0
O=C(CSc1nc(Nc2ccccc2)c2ccccc2n1)NC1CC1	0
CC1(COc2cccnc2)COc2ccc(C(=O)NCc3cccs3)cc2N1 (centres undefined)	35µM
O=C(Nc1cccc(C(F)(F)F)c1)O[C@@H]1CO[C@H]2[C@@H]1OC[C@@H]2NC(=O)C1CCC1	0
Cc1cc(Oc2ccc(N)cn2)ccc1Cl	0
COc1cccc(NC(=O)Cn2c(C)ccc(NC(=O)Nc3ccc(C)cc3)c2=O)c1	28µM
CN1C(=S)SC(N(O)C=C2C=CC(=O)C=C2)C1(C)C (centres undefined)	0
CC/C=C(/C)C(=O)NCC(C)(C)N1CCOCC1	0
COC(=O)c1ccccc1NC(=O)N1CCC[C@@H](O)[C@H](NC(=O)c2ccc(OCCN3CCCC3)cc2)C1	0
CC(Oc1ccc(Cl)cc1Cl)C(=O)N1CCN(C(=O)c2ccco2)CC1 (centres undefined)	0
CN(C)C(=O)c1n[nH]c2c1CN(C(=O)c1ccc(F)c(F)c1)CC2	0
COc1cc(Cl)ccc1OCc1nnc(C(=O)N2CCC[C@@H]2c2nc3ccccc3[nH]2)n1-c1ccccc1	0
O=C([C@H]1C[C@@H](F)CN1S(=O)(=O)c1cccc(C(F)(F)F)c1)N1CCOCC1	0
CN1C(=O)[C@H]2CN(Cc3cc(F)ccc3F)C[C@H]2C1=O	0
CCCNC(=O)N(C1CCOCC1)C1CCN(C(=O)c2ccc(F)cc2)CC1	0
Cc1ccnn1CC(=O)N(Cc1ccncc1)Cc1cccc(OCCc2ccc(F)cc2)c1	0
Cc1ccc2nc(N3CCN(c4cccc(C)c4C)CC3)c3nncn3c2c1	0
O=C(CSc1nc(C2CC2)n(-c2ccccc2)n1)N1CCN(c2ccccc2F)CC1	0
COc1ccccc1-c1nc2nccc(-c3cc4ccccc4o3)n2n1	25µM
Cc1nn(-c2nc3ccccc3o2)c2c1C(c1cccc(Cl)c1Cl)CC(=O)N2 (centres undefined)	0
